Screening results from PubChem.
SARS PLpro yeast: blocks SARS-CoV papain-like protease in a yeast assay. actives 0.19% (n = 330,000). S. cerevisiae expressing SARS-CoV PLpro, growth rescue. AID 485353. Potency, µM (doses to about 32.9 µM), for the others: at the top dose activity, positive = growth rescue, actives largely listed as activators; calls by dose curve; also: potency is read from the fitted curve at half-maximal effect; 0% is about no effect; nearly all actives have a fitted effect of over 55% in size
Cycloheximide cs: counter-screen hit for Shiga toxin inhibitors, cycloheximide; cell reporter, cycloheximide protein synthesis inhibition counterscreen; AID 2314; max response, %; actives 12% (n = 300,000); in the data active = max response mostly above about 13%, no sharp cut-off; inactive = mostly below about 14%; also: read at 38.3 µM for the half of the compounds with a filed dose; 0% is about no effect
TbPYK inhibitor: inhibitors of Trypanosoma brucei pyruvate kinase | actives 0.12% (n = 410,000) | Q57TT1 | TbPYK enzyme, Kinase-Glo Plus ATP luminescence, 45 min | Potency, µM (highest dose often 76.8 µM), for the others: top-dose activity, negative = inhibition, most hits filed as inhibitors; also: potency is read from the fitted curve at half-maximal effect; % is scaled to controls: 0 for no effect and ±100 for the full control effect; nearly all actives have a fitted effect of over 50% in size
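Enzyme and substrate buffer are dispensed first and compound is pin-transferred. ADP at 130 uM final then starts the reaction, which runs 45 min at room temperature. Detection reagent is added for 10 min before luminescence is imaged.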
Shiga inhibitor: blocks Shiga toxin action in Vero cells | Vero cells, Shiga toxin protein synthesis inhibition reporter | inhibition, % at 38.7 µM | actives 9.2% (n = 290,000); in the data active = inhibition mostly above about 28%, no sharp cut-off; inactive = mostly below about 43%; also: 0% is about no effect
NS1 function inh: inhibitors of influenza NS1 protein function | actives 0.4% (n = 270,000) | AID 2326 | Potency, µM (top dose mostly 46.1 µM), without a hit: at the top dose activity, positive = more growth; calls by dose curve; also: potency is read from the fitted curve at half-maximal effect; actives are rising curves; nearly all actives have a fitted effect of over 50% in size
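Recovery from NS1-induced slow growth read by OD600 in budding yeast switched to galactose assay medium (pH 6.0, -URA) at 1:100 dilution. Compound 23 nl per well; the matching strain lacking NS1 serves as control.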
LmPK inh: blocks Leishmania mexicana pyruvate kinase activity; Potency, µM (top dose mostly 57.5 µM), inactives show top-dose activity change, negative = inhibition, usual class: inhibitors; purified LmPK, Kinase-Glo ATP luminescence, 1 h; actives 0.37% (n = 290,000); AID 1721; Q27686; also: potency is read from the fitted curve at half-maximal effect; % is scaled to controls: 0 for no effect and ±100 for the full control effect
Target sequence (Q27686 whole entry, looked up): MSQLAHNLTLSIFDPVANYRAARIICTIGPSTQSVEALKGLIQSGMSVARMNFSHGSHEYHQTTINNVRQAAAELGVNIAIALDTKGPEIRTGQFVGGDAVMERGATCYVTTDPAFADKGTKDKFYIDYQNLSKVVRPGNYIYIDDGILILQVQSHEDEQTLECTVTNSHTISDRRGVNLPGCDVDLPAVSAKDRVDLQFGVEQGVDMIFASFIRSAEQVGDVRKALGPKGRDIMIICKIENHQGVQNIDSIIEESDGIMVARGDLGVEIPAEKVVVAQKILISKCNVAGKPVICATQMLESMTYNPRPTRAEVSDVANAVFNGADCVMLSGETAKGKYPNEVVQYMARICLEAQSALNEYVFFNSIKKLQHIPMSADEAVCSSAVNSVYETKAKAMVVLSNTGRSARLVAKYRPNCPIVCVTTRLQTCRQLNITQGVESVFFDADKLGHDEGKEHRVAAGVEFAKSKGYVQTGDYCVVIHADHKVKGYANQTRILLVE
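0.1 nM LmPK, 0.5 mM PEP, 0.1 mM ADP; 50 mM imidazole pH 7.2, 7 mM MgCl2, 50 mM KCl; 1 h RT. Kinase-Glo luminescence readout, normalized to no-enzyme (full inhibition) and uninhibited wells.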
* marks the source's active call; other numbers are inactive results; ? = inconclusive; . = not tested or not shown. The full list was thinned out, with hits kept by preference. Unless noted, calls follow the shape of the dose curve; as a rule, active = well fitted curve in the direction sought with a large enough effect; inconclusive = small, poorly fitted or top-dose-only effect, or another doubt; inactive = no such curve, though single readings can be large; an effect the other way counts as inactive or inconclusive.

SMILES	SARS PLpro yeast	Cycloheximide cs	TbPYK inhibitor	Shiga inhibitor	NS1 function inh	LmPK inh
C=CCCC(=O)N1CCCC(C(=O)c2cccc(OC)c2)C1 (centres undefined)	20%	21*	0%	12	0%	2%
C(=C\c1ccco1)/C1=NN(c2ccccc2)C(c2ccco2)C1 (centres undefined)	-22%	40*	-11%	80*	-5%	-2%
Cc1ccc(C(C(=O)NC(C)(C)C)N(CCCN2CCOCC2)C(=O)c2ccc(-c3ccccc3)[nH]2)o1 (centres undefined)	6%	-5	-4%	-6	1%	1%
Cc1ccc(C)c(NC(=O)C(Cc2ccccc2)n2cccc2)c1 (centres undefined)	.	.	3%	.	.	.
O=C(c1ccc(COc2ccccc2Br)cc1)N1CCCCCC1	-4%	31*	-3%	60*	-9%	-2%
Cc1csc(NC(=O)C2CCCO2)n1 (centres undefined)	7%	-3	-4%	23	-2%	3%
CCCC(C)NNC(=O)c1cc2ccccc2[nH]1 (centres undefined)	0%	-2	-5%	20	5%	1%
Cc1ccc(C(=O)Nc2ccc3c(c2)OCCO3)c(C)c1	-5%	-3	?	-9	-4%	?
S=C(N/N=C/c1ccc(Cl)cc1)N1CCOCC1	-23%	41*	-17%	97*	-43%	2%
CCc1ccc(NC(=S)N2CCC(NC(=O)C3CCCCC3)CC2)cc1	-1%	-1	-2%	-12	13%	3%
CCOC(=O)C1CCN(c2ncnc3nc[nH]c23)CC1	10%	-6	1%	-11	-4%	-2%
O=C(N/N=C/c1c[nH]c2ccccc12)c1ccccc1	-10%	47*	9%	128*	-8%	3%
Cc1ccc(-n2c(CNc3ccc(C)c(Cl)c3)n[nH]c2=S)cc1	1%	-5	4.5µM*	9	5%	?
Cc1c(C(=O)NCc2cccs2)oc2ccc(Br)cc12	13%	30*	-6%	40	-8%	2%
Cc1ccc(Cn2c(C)c3cnn(CC(=O)O)c(=O)c3c2C)cc1	.	.	2%	.	.	.
COc1ccc(CCNc2oc(COc3ccccc3F)nc2C#N)cc1	-22%	15*	0%	30	-71%	-1%
COc1ccc2c(n1)Sc1nc3ccccc3nc1N2	-5%	56*	-8%	75*	-36%	-19%
COCCN(C(=O)c1cccc(OC)c1)c1nnc(-c2ccncc2)s1	-2%	-6	-6%	-7	-5%	-1%
CC(C)N1CCC2(CC1)N=C(c1ccc3c(c1)OCO3)CC(c1cc(Cl)ccc1O)N2 (centres undefined)	-30%	47*	4%	43*	-33%	-3%
COC(=O)c1ccc(/C=C2\SC(=S)N(CCCC(=O)NCCCN3CCOCC3)C2=O)cc1	0%	-5	-5%	-9	5%	-11%
Cn1cc([N+](=O)[O-])c(C(=O)Nc2ccc3c(C(F)(F)F)cc(=O)oc3c2)n1	?	15*	0%	12	-27%	0%
CCOC(=O)c1cc(-c2csc(COc3ccc(Cl)cc3)n2)on1	0%	-2	-8%	-8	-4%	0%
Nc1ccc(-n2cnc3cc([N+](=O)[O-])ccc32)cc1	2%	18*	-7%	97*	-1%	2%
CCCCc1nc2cc(C(=O)N3CCCCC3CCNC(C)=O)ccc2o1 (centres undefined)	24%	2	-16%	4	1%	-4%
Cc1n[nH]c(=O)nc1N/N=C/c1ccco1	-9%	11	-15%	28*	.	?
SMILES	SARS PLpro yeast	Cycloheximide cs	TbPYK inhibitor	Shiga inhibitor	NS1 function inh	LmPK inh
COc1cc(/C=N/NC(=O)CSc2ccccn2)ccc1OC(C)C	1%	39*	-12%	68*	-1%	5%
CC(=O)c1ccccc1C(=O)N1CCCC(CNC(=O)c2ccccc2Cl)C1 (centres undefined)	-2%	27*	-27%	32	9%	-1%
CCCn1c(N)c(C(=O)COC(=O)CNC(=O)c2ccccc2OCC)c(=O)[nH]c1=O	7%	.	7%	.	.	.
O=C(NCCSC1CCCCC1)c1ccccc1	-2%	30*	3%	63*	-5%	1%
COc1ccccc1CNC(=O)CCC1N=C2c3ccccc3N=C(SCc3ccc(C)cc3)N2C1=O (centres undefined)	.	.	-5%	.	.	.
COc1ccc(OC)c(CNC(=O)CCCn2c(=O)c3cccn3c3cccnc32)c1	.	.	-3%	.	.	.
COc1ccc(-c2coc3cc(OC4OC(CO)C(O)C(O)C4O)ccc3c2=O)cc1 (centres undefined)	0%	37*	2%	47*	1%	0%
COc1ccc(CNC(=O)c2cc3ccccn3n2)c(OC)c1	.	.	-1%	.	.	.
O=C1CCCCC(=O)[C@H](OC(=O)c2ccccc2)C[C@H](c2ccccc2)O1	.	.	0%	.	.	.
O=C(Cc1ccc(Cl)cc1)Nc1cccc(-c2nnc(-c3ccco3)o2)c1	1%	3	-2%	-3	6%	2%
CCc1ccc(C(=O)Cn2ccsc2=N)cc1	-9%	54*	-6%	91*	-50%	-15%
COc1ccc(-c2csc(Nc3cc(C)ccn3)n2)cc1C	1%	62*	-2%	120*	6%	-4%
COc1ccc2[nH]c(C(=O)N3CCC(CO)(Cc4cccc(C(F)(F)F)c4)CC3)c(C)c2c1	-5%	-2	4%	7	-58%	4%
NNc1nc2sc3c(c2c(=O)n1Cc1ccccc1)CCC3	2%	12	-4%	32	6%	-2%
O=C1NC[C@@H](CCCCN2C[C@H](Cc3ccc(O)cc3)N(CCC3CCCCC3)C(=O)C2=O)N(CCC2CCCCC2)C1=O	.	.	-2%	.	.	.
Cc1ccc(-n2c(SCC(=O)N3CCOCC3)nnc2-c2cccnc2)cc1	-5%	24*	-2%	56*	-4%	-9%
O=C(NC(=S)Nc1ccccc1)c1ccc(-c2ccccc2)cc1	9%	16	9%	19	13%	-2%
CN(CC(=O)Nc1ccc(F)cc1)C(=O)c1ccc(-c2ccc(F)cc2)o1	.	.	7%	.	.	.
Cc1cccc(CS(=O)(=O)c2ncc(Cl)c(C(=O)Nc3nnc(C(C)C)s3)n2)c1	?	54*	8%	45*	18%	4%
O=C1/C(=C/c2ccccn2)COc2ccccc21	-3%	27*	-10%	78*	-4%	-5%
CCNC(=O)CC1C(=O)N(c2ccccc2)C(=O)N1Cc1ccc(OC)cc1 (centres undefined)	-3%	13*	-4%	-2	-4%	-2%
Cc1ccc2nc(-c3ccc(NC(=O)COC(=O)c4ccco4)cc3)sc2c1	?	46*	-6%	80*	7%	1%
CC1C/C(=N\NC(=O)c2ccc(NS(=O)(=O)c3ccc(Br)cc3)cc2)CC(C)(C)C1 (centres undefined)	5%	12	0%	17*	19%	2%
CC/C(=N\Nc1ccccc1[N+](=O)[O-])c1ccc(O)cc1	-2%	23*	-4%	58*	-6%	-3%
CCCCC(=O)N/N=C/c1ccc(-c2ccc([N+](=O)[O-])cc2)o1	-2%	14	6%	25*	-3%	5%
Cc1ccc(C)n1-c1nnc(N2CCCC(C(=O)NCc3cccc(Cl)c3)C2)s1 (centres undefined)	.	.	-5%	.	.	.
CS(=O)(=O)c1ccccc1C(=O)Nc1ccc(-c2nc3ccccc3o2)cc1	-9%	31*	-23%	65*	-12%	7%
